Measured values: the OligoGym collection

target: FBXO43; experiment: pooled miR-30 sensor sort-seq; sequence = guide strand; conditions: shRNA
Further: reference of the scale not given here.

Sequence | sensor-assay potency score (higher = more potent)
TTGCTTTTCATGAACAGCTCAT | -0.219
TTATCTTGAACAACAATTTCAC | 0.0349
TTTATCTTGAACAACAATTTCA | -0.614
TTCTTGAAAAGAACCCTCCTGG | 0.0426
AACCTTAACATATTCTTCCTGT | 0.212
TTCATGTCCACTATTTTCCTGT | 0.372

target: FBXO8; experiment: as above; conditions: shRNA

Sequence | sensor-assay potency score (higher = more potent)
TTGCTCGCAGCCATTCTCCTGC | -0.359
TTAGTCTGAAGTAAAAACTGAA | -0.599
TTTATCATTCGTTAACAGCTGT | 0.355
TTGTACAGAAGATAAACTTTGC | -0.385
TTCATCATTCGCAAGGTCCTGC | 0.558
TTCCTTTGGCGAATCATCCAGG | -0.484
TTGCTCACTGTAGCCTTCTTGT | -1.19
TTCATCAAGATAGATTCTCAGT | -0.522
TAGCACAGTACATAGACAGCAT | 0.733
TCATCCAAGACATCTCTCCTTT | 0.239
TAGGACAAGATGGTAAAGCTTA | -0.15
